{
  "source": "the supplement of paper PMC11417369",
  "note": "The full ranking holds about 25,000 sequences; the median of “ln(normalized median fluorescence intensity)” is about 6.7, and the highest 2% start at about 10. The sample as a whole holds a higher share of the highest values than the screen did.",
  "data": [
    {"tested_on": "PfHDP1 homeodomain (GST-tagged)", "assay": "gcPBM binding intensity (ln(normalized median fluorescence intensity)); higher = stronger DNA binding", "how_it_was_run": "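GST-fused DNA-binding domains of P. falciparum, expressed in E. coli, were applied at about 25 μg on average for 1 h to an Agilent 4 × 180k array of primer-extended double-stranded 36-bp intergenic genomic probes and negative controls. Binding intensity is the highest Masliner-normalised natural-log median intensity across replicate spots of either probe orientation, measured with Alexa488 anti-GST antibody and a 488 nm scan.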", "values": [
      {"sequence": "TATCATTGTTCATGCTTGCACTTTTGTTACTGTTCC [GTGCAC_site9425]", "gcPBM binding intensity (ln)": 6.75},
      {"sequence": "TTTATATATATTTATACACACAAACATAATACTACT [CACACA_site5161]", "gcPBM binding intensity (ln)": 6.86},
      {"sequence": "TATAATCTAACATAATGTACATGTATATGCACTTTA [XGTACX_site369]", "gcPBM binding intensity (ln)": 8.43},
      {"sequence": "TATATATTGATATGCACACCTATGTATTGATGTATA [CACACA_site1073]", "gcPBM binding intensity (ln)": 10},
      {"sequence": "TGTGTTCATCTATGCACACGCATATATATTATTGTT [CACACA_site5985]", "gcPBM binding intensity (ln)": 9.64},
      {"sequence": "ATGTATATGTTTTGTTGTACAAGTATTTTATATCTT [XGTACX_site3588]", "gcPBM binding intensity (ln)": 6.77},
      {"sequence": "TTTTTGTTATTATGTGTGCACATATATATATATATA", "gcPBM binding intensity (ln)": 10.4},
      {"sequence": "AATTTTTGTTACAAGATGCACTTAATTTTTCTAAAT", "gcPBM binding intensity (ln)": 7.92},
      {"sequence": "TTTTTCTTTATTAGCACACATAATATTATATATGTG [CACACA_site2629]", "gcPBM binding intensity (ln)": 7.1},
      {"sequence": "TTTAAGAATTAACGGGGTACAATTCTTAAATATATA [XGTACX_site669]", "gcPBM binding intensity (ln)": 6.33},
      {"sequence": "ATATATTTTTTGAATACACACATATTATCTGTAATA [CACACA_site4826]", "gcPBM binding intensity (ln)": 6.45},
      {"sequence": "ATATTATATAAATACACACACACATGCATGCACATA [CACACA_site4236]", "gcPBM binding intensity (ln)": 10.3},
      {"sequence": "AAAATAAATAAATACACACACACGAATATATATATA [CACACA_site1683]", "gcPBM binding intensity (ln)": 8.57},
      {"sequence": "ACAATGAGGATATATACACACATACATTAAAAAAAT [CACACA_site6955]", "gcPBM binding intensity (ln)": 6.71},
      {"sequence": "ATATATATATATATTACACACATGTGCAATTAAAAT [CACACA_site1778]", "gcPBM binding intensity (ln)": 10.7},
      {"sequence": "ACCACATTTTTTTTTGCATGTTGTTTAAAAAAAGGC [TGCATGCA_site137]", "gcPBM binding intensity (ln)": 6.74},
      {"sequence": "ACAAAACTTTTAAGAACACACAAAAATGTACTATCG [CACACA_site7245]", "gcPBM binding intensity (ln)": 6.17},
      {"sequence": "TAAATACATAAAAATTGTACACATTGTTTTCTCTTT [XGTACX_site6435]", "gcPBM binding intensity (ln)": 6.49},
      {"sequence": "ATATATATATATATGTGTACACAAAAAATATTATAT [XGTACX_site5741]", "gcPBM binding intensity (ln)": 9.26},
      {"sequence": "AAATTTTAATTAGACTGTACACATTTTAGAATAATT [XGTACX_site4819]", "gcPBM binding intensity (ln)": 6.17},
      {"sequence": "TTATAAAGAAAAAATTGCTTTAAAAGAAAGATTACA [CACACA_negctrl_site960]", "gcPBM binding intensity (ln)": 5.87},
      {"sequence": "AAACAATATTCTCAAGTGCAAAAAGAAAAAAGAAAT", "gcPBM binding intensity (ln)": 9.37},
      {"sequence": "CATATAGATTTGTTCACACACACACTAAAAAAAAAA [CACACA_site7212]", "gcPBM binding intensity (ln)": 6.7},
      {"sequence": "TCACTTTTTATTAAATGTACATGCTTTCATTTTCAT [XGTACX_site8139]", "gcPBM binding intensity (ln)": 6.78},
      {"sequence": "CTTGTCATTGGGCACACACACATGTATAGGTTATTA [CACACA_site3058]", "gcPBM binding intensity (ln)": 6.49}
    ]}
  ]
}
